Screens: PubChem BioAssay, National Center for Advancing Translational Sciences (NCATS)
Hits are enriched below; roughly 21% of the tested compounds scored in any of these assays.
Cycloheximide cs: counter-screen for Shiga toxin inhibitors: cycloheximide protein synthesis inhibition | cell reporter, cycloheximide protein synthesis inhibition counterscreen | max response, % | 300,000 tested, 12% active | AID 2314; in the data active means max response mostly above about 13%, no sharp cut-off; inactive means mostly below about 14%; further: read at 38.3 µM for the half of the compounds with a filed dose; 0% is about no effect
Shiga toxin inh: inhibitors of Shiga toxin in Vero cells. Vero cells, Shiga toxin protein synthesis inhibition reporter. inhibition, % at 38.7 µM. 290,000 tested, 9.2% active; in the data active means inhibition mostly above about 28%, no sharp cut-off; inactive means mostly below about 43%; further: 0% is about no effect
Pf growth 96h: inhibits malaria parasite growth, 96 h; P. falciparum luciferase reporter growth, 96 h; Potency, µM (series often up to 28.7 µM), for inactives: at the top dose activity change, negative = inhibition, most hits filed as inhibitors; 320,000 tested, 6.9% active; AID 504834; further: potency means the concentration at half of the fitted maximal effect; on the % scale 0 is the no-effect control and ±100 the full control effect
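96 h incubation, 37 C, 5% CO2, of luciferase-reporter P. falciparum-infected RBCs (2% hematocrit, 0.05% parasitemia final) with test compounds; endpoint luminescence.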
Pf growth 48h: P. falciparum growth inhibition at 48 hours (one generation) | P. falciparum luciferase growth in erythrocytes, 48 h | 310,000 tested, 5.9% active | Potency, µM (series often up to 28.7 µM), for the others: top-dose activity change, negative = inhibition, actives largely listed as inhibitors | AID 504832; further: potency means the concentration at half of the fitted maximal effect; on the % scale 0 is the no-effect control and ±100 the full control effect
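Luciferase-expressing parasites in RBCs, 2% Hct / 0.1% parasitemia final; RPMI 1640 + 0.5% Albumax; 37 C, 5% CO2, one generation; luminescence read-out, lower signal = inhibition.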
Active calls of the source: *; ? = inconclusive; . = not tested or not shown; [ ] = another dose, or the depositor's remark. Unless noted, the call rests on the fitted dose curve; in most records, active means well fitted inhibition curve with a large enough effect; inconclusive means small, poorly fitted or top-dose-only effect, or another doubt; inactive means no such curve, though single readings can be large or run the other way.

SMILES	Cycloheximide cs	Shiga toxin inh	Pf growth 96h	Pf growth 48h
Cc1ccc(CC2SC(=Nc3ccccc3)N(c3ccccc3)C2=O)cc1 (configuration not stated)	-5	-10	197%	10µM*
Cc1ccc(OCCC(=O)N(CCC(C)C)c2c(N)n(Cc3ccccc3)c(=O)[nH]c2=O)cc1	.	.	?	10µM*
NC(=O)c1c(NC(=O)CCCC(=O)O)sc2c1CCCCCC2	2	21	5%	31%
COc1ccc(S(=O)(=O)N2CCN(C(=S)Nc3ccc(S(N)(=O)=O)cc3)CC2)cc1	-3	-2	?	?
Cc1nc(-c2ccccc2)sc1C1(C)CC(c2ccc(OC(F)(F)F)cc2)=NO1 (configuration not stated)	-4	-5	49%	32%
COc1ccc2c(c1)C(=O)C(=O)N2CCS(=O)(=O)c1ccccc1	2	6	?	-10%
CCN(C(=O)c1ccncc1)c1c(N)n(Cc2ccccc2)c(=O)[nH]c1=O	.	.	3%	1%
COc1ccc(OC[C@@H](O)CNC(=O)c2cccc3c2C(=O)c2ccc(Cl)cc2S3(=O)=O)cc1	.	.	2.1µM*	?
CCCCCn1c(=O)c(C(=O)NCc2ccccc2Cl)c(O)c2ccccc21	-4	.	?	7.4µM*
CCc1ccc(-c2cc3c(=O)n(CC(=O)N4CCCCCC4)nc(C)n3n2)cc1	2	2	-3%	3%
Cc1ccccc1OCC(=O)Nc1sc2c(c1C#N)CCC2	16	9	73%	39%
COc1ccc(C(=O)NCCNc2nc3cc(C)c(C)cc3cc2C)cc1	-7	-8	?	?
CSc1ccc(CNc2ccccn2)cc1	38*	117*	8%	97%
COc1ccc(/C=C/c2nc(S(=O)(=O)c3ccccc3)c(NCCCN(C)C)o2)cc1OC	5	9	?	12µM*
CN(C(=O)C1CCC1C(=O)O)c1nc(-c2ccc(Cl)s2)cs1 (configuration not stated)	9	26	-7%	0%
Cc1oc(CSCCSCc2cc(C(=O)O)c(C)o2)cc1C(=O)O	-1	.	15µM*	7%
CC1CCCC(C)N1C(=O)CN1C(=O)c2ccccc2S1(=O)=O (configuration not stated)	.	.	19%	-3%
COC(=O)c1ccc(N2CCN(CC(=O)c3ccc(-c4ccccc4)cc3)CC2)c([N+](=O)[O-])c1	85*	60*	?	12µM*
COC(=O)CN(c1nc(C)c(Br)c(OC)n1)S(=O)(=O)c1ccccc1	-1	-6	217%	?
COc1cccc(/C=N/NC(=O)c2nnn(-c3nonc3N)c2-c2cccs2)c1	13	25	9%	?
Cc1occc1-c1nnc(SC(C)C(=O)Nc2ccccc2F)o1 (configuration not stated)	.	.	-45%	66%
COc1ccc2cc(C(=O)C3CCCN(Cc4ccccn4)C3)ccc2c1 (configuration not stated)	11	-1	-21%	9.3µM*
COCCNC(=O)c1c(N)n(Cc2ccco2)c2nc3ccccc3nc12	-4	-7	13µM*	13µM*
COc1ccc(C(=O)NNC(=O)C23CC4CC(CC(C4)C2)C3)cc1OC	.	.	-14%	?
Cc1ccc(N(C(=O)c2csnn2)C(C(=O)NC2CCCC2)c2cccnc2)c(C)c1 (configuration not stated)	-4	2	?	-15%
SMILES	Cycloheximide cs	Shiga toxin inh	Pf growth 96h	Pf growth 48h
CCc1ccc2oc(=O)cc(CN3CCN(c4ccc(F)cc4)CC3)c2c1	6	-20	?	?
CC1(c2nnc(-c3ccncc3)o2)CC(c2ccc(F)cc2)=NO1 (configuration not stated)	-7	-5	43%	40%
O=C1OC(c2ccc(Br)cc2)=N/C1=C\N1CCCCC1	23*	66*	?	106%
NC(=O)C1CCN(C(=O)CN(C2CCCCC2)S(=O)(=O)c2ccc(F)cc2)CC1	-3	-5	8%	5%
CCCCOc1ccc(C(=O)NCC(=O)NCC2CCCO2)cc1 (configuration not stated)	1	-6	27%	?
CCc1ccc(CN2CCC(n3nccc3NC(=O)Cc3ccccc3)CC2)o1	-1	-13	9%	-13%
Cc1ccc(OCc2ccc(C(=O)O)o2)c([N+](=O)[O-])c1	13*	22	106%	40%
CCN(CC)C(=O)c1ccc(NC(=O)c2cc(S(=O)(=O)N3CCCCCC3)ccc2OC)cc1	.	.	9.3µM*	7.4µM*
Cn1cccc1/C=N/N1CCN(Cc2ccccc2Cl)CC1	8	19	20%	3%
CCOCC(=O)Nc1nc2ccc(S(C)(=O)=O)cc2s1	33*	54*	-1%	21%
COc1cc(C(=O)Nc2ccc(C)cc2C(NCC(=O)NN)c2ccccc2)cc(OC)c1OC (configuration not stated)	1	12	4.7µM*	5%[0.00184 µM]
Cc1cc(NC(=O)COC(=O)CCNS(=O)(=O)c2c(Cl)cccc2Cl)no1	-3	-13	33%	4%
CC1CCCN(C(=O)CCl)C1 (configuration not stated)	-2	3	1.5µM*	4.7µM*
C/C(CC(=O)Nc1cccc(C(F)(F)F)c1)=N\NC(=O)c1cnccn1	26*	53*	-17%	-12%
Cc1ccc(C)c(OCC(=O)Nc2cc(C)on2)c1	22*	46	?	58%
COC(=O)c1sccc1NC(=O)Nc1cccc(C)c1C	10	11	4.1µM*	23%
COc1ccccc1NC(=O)Nc1nc(CC(=O)N2CCN(c3ccccc3)CC2)cs1	.	.	?	12µM*
O=C(C[n+]1ccn(CCCNP2(=O)C=C(c3ccccc3)OC(c3ccccc3)=C2)c1)c1cccs1	5	23	?	?
COc1ccc(CCN(C)C(=O)C2CCCN(C3CCN(Cc4ccccc4)CC3)C2)cc1OC (configuration not stated)	-3	-8	-8%	-14%
O=[N+]([O-])c1cccnc1S(=O)(=O)c1ccccc1	14	6	10µM*	?
O=C(CN1C(=O)C2C3C=CC(C3)C2C1=O)OCC(=O)c1ccccc1 (configuration not stated)	21*	37*	0%	-7%
Cc1ccc2nc(N3CCN(c4ccccc4)CC3)c(C=O)c(=O)n2c1	3	6	?	-5%
O=c1nc(-c2ccccc2)cc(C(F)(F)F)[nH]1	-2	10	?	?
CC(C)c1ccc(NC(=O)COc2ccccn2)cc1	45*	84*	182%	100%
COc1ccc(C2CC(c3cccs3)=NN2c2ccc(C=O)cc2)cc1 (configuration not stated)	46*	55*	8%	0%
COc1cccc(NCc2cc(=O)oc3cc(C)c(O)cc23)c1	16	8	-26%	-8%
COc1cccc(-c2nnc(SCC(=O)OC(C)C)n2Cc2ccco2)c1	-5	-15	7.4µM*	-3%
CC(C)c1ccc2oc(=O)cc(CN3CCN(c4ccc(F)cc4)CC3)c2c1	1	-13	.	13µM*
